Assay results: PubChem BioAssay
Activity calls are given as the source filed them.

Columns and labels:
[1] = tested on: Plasmodium falciparum Sir2 (PF13_0152, Sir2A); assay: pfSir2 binders on small-molecule microarrays, primary screen, biochemical, small-molecule microarray, 635 nm fluorescence (AID 1098); settings: small-molecule microarray binding, fluorescence 635 nm; higher = more signal;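 also: score merges spot fluorescence intensity with its signal-to-noise ratio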
[2] = small-molecule microarray binders of probe aDKK1, primary screen, biochemical, biotinylated probe, 635/667 nm fluorescence (AID 1099); settings: higher = more signal;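 also: score merges 667nm spot fluorescence with signal to noise across triplicate slides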
[3] = small-molecule microarray binders of probe aCHRDL2, primary screen, biochemical, biotinylated probe, 635/667 nm fluorescence (AID 1100); settings: higher = more signal
[4] = splicing luciferase reporter signal modulators, primary screen, spliceosome inhibition project, cell-based, HEK293, splice +/- reporter (AID 1101); settings: luminescence, 24 h, higher = more signal, called active from +8 up or from −8 down;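 also: HEK293 cells carrying a splicing-competent luciferase reporter gene; test concentration not given here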
[5] = molecular target: Fibroblast growth factor 10 (Homo sapiens) (UniProt O15520); assay: FGF10 binders on small-molecule microarrays, primary screen, biochemical, small-molecule microarray, 635 nm fluorescence (AID 1102); settings: FGF10 binding, fluorescence 635 nm, higher = more signal
[6] = tested on: glycogen synthase kinase-3 (GSK3A per assay name; protocol says GSK3B); assay: GSK3 binders on small-molecule microarrays, primary screen, biochemical, small-molecule microarray, 635 nm fluorescence, GSK3A (AID 1103); settings: small-molecule microarray binding, fluorescence 635 nm; higher = more signal; also: the record names both GSK3A and GSK3B
[7] = molecular target: Epidermal growth factor receptor (Homo sapiens) (UniProt P00533); assay: EGFR binders on small-molecule microarrays, primary screen, biochemical, small-molecule microarray, 635 nm fluorescence (AID 1104); settings: EGFR binding, higher = more signal;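 also: score merges 667 nm emission intensity with spot signal to noise over triplicate slides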
[8] = molecular target: Follistatin-related protein 3 (Homo sapiens) (UniProt O95633); assay: FSTL3 binders on small-molecule microarrays, primary screen, biochemical, small-molecule microarray, 635 nm fluorescence (AID 1105); settings: FSTL3 binding, higher = more signal;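 also: score merges emission near 667 nm and signal to noise per printed spot across three slides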
[9] = molecular target: Dickkopf-related protein 1 (Homo sapiens) (UniProt O94907); assay: DKK1 binders on small-molecule microarrays, primary screen, biochemical, small-molecule microarray, 635 nm fluorescence scan (AID 1106); settings: DKK1 binding, higher = more signal;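 also: score merges emission near 667 nm with signal to noise over three replicate slides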
[10] = tested on: Inhibin beta A chain (activin A); assay: INHBA (activin A) binders on microarrays, primary screen, biochemical, small-molecule microarray, 635 nm fluorescence scan (AID 1107); settings: small-molecule microarray binding, higher = more signal;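 also: mouse activin A protein probed at 4.33 µg/mL on printed slides; score merges bound-protein fluorescence near 667 nm with spot signal-to-noise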
[11] = tested on: Human papillomavirus type 1a protein E7 (residues 44-93); assay: HPV1a E7 fragment binders on microarrays, primary screen, biochemical, small-molecule microarray, residues 44-93, 635 nm fluorescence (AID 1108); settings: small-molecule microarray binding, fluorescence 635 nm; higher = more signal;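 also: E7 fragment applied at 1 µg/mL in TBST for 1 h at 4 C; score combines spot fluorescence with its signal to noise ratio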
[12] = modulators of HCV replicon luciferase signal, primary screen, HCV replication inhibitor project, Huh7 cells, luciferase reporter (AID 1109); settings: 48 h, higher = more signal;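 also: huh7 hepatoma cells harbouring a luciferase neomycin HCV replicon reporter; luciferase luminescence as measure of HCV replicon replication; test concentration not given here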
[13] = molecular target: Left-right determination factor 2 (Homo sapiens) (UniProt O00292); assay: LEFTY2 binders on small-molecule microarrays, primary screen, biochemical, small-molecule microarray, 635 nm fluorescence scan (AID 1110); settings: LEFTY2 binding, higher = more signal
[14] = molecular target: Calmodulin-1 (Homo sapiens) (UniProt P0DP23); assay: CALM1 binders on microarrays, EGTA buffer, profiling panel, biochemical, small-molecule microarray, Cy5-labelled CALM1 (AID 1111); settings: Cy5-CALM1 binding fluorescence, higher = more signal;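 also: labelled calmodulin applied in Tris saline Tween buffer holding calcium plus EGTA and DTT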
[15] = molecular target: Calmodulin-1 (Homo sapiens) (UniProt P0DP23); assay: calcium-bound CALM1 binders on microarrays, profiling panel, artefact control for SMM control-protein annotation, biochemical, small-molecule microarray, Cy5-labelled CALM1, plus calcium (AID 1112); settings: Cy5-CALM1 binding fluorescence, higher = more signal;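 also: score merges spot fluorescence with signal to noise from triplicate slides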
[16] = small-molecule microarray binders of probe aWnt5a, primary screen, biochemical, biotinylated probe, 635/667 nm fluorescence (AID 1113); settings: higher = more signal;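 also: score merges 667 nm fluorescence intensity with signal-to-noise per printed feature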
[17] = small-molecule microarray binders of probe aShh, primary screen, biochemical, biotinylated probe, 635/667 nm fluorescence (AID 1114); settings: higher = more signal;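 also: probe is biotin-labelled aShh protein from a stem cell growth factor screen; measures binding of labelled protein to compounds printed on the slide; score merges feature fluorescence at 667 nm with signal-to-noise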
[18] = small-molecule microarray binders of probe aNog, primary screen, biochemical, biotinylated probe, 635/667 nm fluorescence (AID 1115); settings: higher = more signal;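 also: probe is biotinylated aNog protein used at 0.15 µg/mL for 1 h at 4 C; z-score combines 667 nm fluorescence of each spot with its signal to noise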
[19] = molecular target: Torsin-1A-interacting protein 1 (Homo sapiens) (UniProt Q5JTV8); assay: LAP1 binders from COS7 cell lysate, primary screen, small-molecule microarray, 635/667 nm fluorescence (AID 1116); settings: COS7-hLAP1 lysate binding, 635 nm fluorescence, higher = more signal
[20] = molecular target: Alpha-bungarotoxin (Bungarus multicinctus) (UniProt P60615); assay: alpha-bungarotoxin binders on microarray, profiling panel, artefact control for SMM control protein annotation, biochemical, small-molecule microarray, Alexa647 label, 635/667 nm fluorescence (AID 1117); settings: alpha-BTX-A647 binding fluorescence, higher = more signal
Chain of Alpha-bungarotoxin (Bungarus multicinctus) (P60615 whole entry, looked up): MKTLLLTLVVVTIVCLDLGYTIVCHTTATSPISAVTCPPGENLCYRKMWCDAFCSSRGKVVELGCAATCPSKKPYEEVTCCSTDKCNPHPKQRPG

Chain of Torsin-1A-interacting protein 1 (Homo sapiens) (Q5JTV8 whole entry, looked up): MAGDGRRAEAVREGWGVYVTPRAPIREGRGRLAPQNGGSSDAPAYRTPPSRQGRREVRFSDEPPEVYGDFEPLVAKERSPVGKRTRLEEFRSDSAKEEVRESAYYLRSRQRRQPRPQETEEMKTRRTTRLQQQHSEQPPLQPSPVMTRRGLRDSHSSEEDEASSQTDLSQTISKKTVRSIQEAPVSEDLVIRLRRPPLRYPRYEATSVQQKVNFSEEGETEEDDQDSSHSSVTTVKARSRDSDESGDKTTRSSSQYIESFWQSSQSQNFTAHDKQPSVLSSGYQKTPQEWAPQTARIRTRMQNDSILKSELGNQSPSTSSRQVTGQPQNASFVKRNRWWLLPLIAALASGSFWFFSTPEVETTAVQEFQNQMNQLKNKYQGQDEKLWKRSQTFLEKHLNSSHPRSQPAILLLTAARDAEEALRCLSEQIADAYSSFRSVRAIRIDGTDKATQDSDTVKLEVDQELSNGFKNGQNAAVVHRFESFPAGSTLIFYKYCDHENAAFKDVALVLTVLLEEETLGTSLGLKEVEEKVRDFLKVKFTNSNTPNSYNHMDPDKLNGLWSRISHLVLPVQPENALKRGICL
Chain of Follistatin-related protein 3 (Homo sapiens) (O95633 whole entry, looked up): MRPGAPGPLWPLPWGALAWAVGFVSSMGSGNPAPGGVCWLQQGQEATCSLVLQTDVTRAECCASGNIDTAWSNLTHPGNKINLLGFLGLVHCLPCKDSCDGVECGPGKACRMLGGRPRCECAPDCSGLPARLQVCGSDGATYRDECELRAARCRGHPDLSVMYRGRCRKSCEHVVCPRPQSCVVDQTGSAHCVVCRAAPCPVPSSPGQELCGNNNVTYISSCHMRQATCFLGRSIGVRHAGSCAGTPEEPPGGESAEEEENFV
Chain of Fibroblast growth factor 10 (Homo sapiens) (O15520 whole entry, looked up): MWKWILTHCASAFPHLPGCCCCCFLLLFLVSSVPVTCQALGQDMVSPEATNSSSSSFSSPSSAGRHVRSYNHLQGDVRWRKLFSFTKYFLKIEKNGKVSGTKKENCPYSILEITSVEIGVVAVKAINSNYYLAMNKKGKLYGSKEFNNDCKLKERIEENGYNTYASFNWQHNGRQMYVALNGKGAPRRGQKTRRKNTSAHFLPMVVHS
Chain of Dickkopf-related protein 1 (Homo sapiens) (O94907 whole entry, looked up): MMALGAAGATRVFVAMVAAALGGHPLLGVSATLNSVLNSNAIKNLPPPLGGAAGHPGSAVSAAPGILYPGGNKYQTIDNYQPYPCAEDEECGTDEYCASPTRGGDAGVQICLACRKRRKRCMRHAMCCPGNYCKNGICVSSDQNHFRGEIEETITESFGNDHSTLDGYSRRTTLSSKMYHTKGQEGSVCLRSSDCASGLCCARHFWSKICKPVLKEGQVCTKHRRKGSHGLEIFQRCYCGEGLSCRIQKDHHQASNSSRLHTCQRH
Chain of Left-right determination factor 2 (Homo sapiens) (O00292 whole entry, looked up): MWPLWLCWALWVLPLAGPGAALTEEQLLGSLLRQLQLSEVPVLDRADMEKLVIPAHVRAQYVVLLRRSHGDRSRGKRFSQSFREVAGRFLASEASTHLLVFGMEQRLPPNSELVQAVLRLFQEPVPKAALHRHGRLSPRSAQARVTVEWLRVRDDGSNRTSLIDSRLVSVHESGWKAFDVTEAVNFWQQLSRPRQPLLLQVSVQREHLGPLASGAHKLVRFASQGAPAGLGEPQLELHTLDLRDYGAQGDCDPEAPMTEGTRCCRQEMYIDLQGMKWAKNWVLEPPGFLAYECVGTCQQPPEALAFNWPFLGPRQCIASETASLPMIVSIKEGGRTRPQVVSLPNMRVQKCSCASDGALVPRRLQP
Chain of Epidermal growth factor receptor (Homo sapiens) (P00533 whole entry, looked up): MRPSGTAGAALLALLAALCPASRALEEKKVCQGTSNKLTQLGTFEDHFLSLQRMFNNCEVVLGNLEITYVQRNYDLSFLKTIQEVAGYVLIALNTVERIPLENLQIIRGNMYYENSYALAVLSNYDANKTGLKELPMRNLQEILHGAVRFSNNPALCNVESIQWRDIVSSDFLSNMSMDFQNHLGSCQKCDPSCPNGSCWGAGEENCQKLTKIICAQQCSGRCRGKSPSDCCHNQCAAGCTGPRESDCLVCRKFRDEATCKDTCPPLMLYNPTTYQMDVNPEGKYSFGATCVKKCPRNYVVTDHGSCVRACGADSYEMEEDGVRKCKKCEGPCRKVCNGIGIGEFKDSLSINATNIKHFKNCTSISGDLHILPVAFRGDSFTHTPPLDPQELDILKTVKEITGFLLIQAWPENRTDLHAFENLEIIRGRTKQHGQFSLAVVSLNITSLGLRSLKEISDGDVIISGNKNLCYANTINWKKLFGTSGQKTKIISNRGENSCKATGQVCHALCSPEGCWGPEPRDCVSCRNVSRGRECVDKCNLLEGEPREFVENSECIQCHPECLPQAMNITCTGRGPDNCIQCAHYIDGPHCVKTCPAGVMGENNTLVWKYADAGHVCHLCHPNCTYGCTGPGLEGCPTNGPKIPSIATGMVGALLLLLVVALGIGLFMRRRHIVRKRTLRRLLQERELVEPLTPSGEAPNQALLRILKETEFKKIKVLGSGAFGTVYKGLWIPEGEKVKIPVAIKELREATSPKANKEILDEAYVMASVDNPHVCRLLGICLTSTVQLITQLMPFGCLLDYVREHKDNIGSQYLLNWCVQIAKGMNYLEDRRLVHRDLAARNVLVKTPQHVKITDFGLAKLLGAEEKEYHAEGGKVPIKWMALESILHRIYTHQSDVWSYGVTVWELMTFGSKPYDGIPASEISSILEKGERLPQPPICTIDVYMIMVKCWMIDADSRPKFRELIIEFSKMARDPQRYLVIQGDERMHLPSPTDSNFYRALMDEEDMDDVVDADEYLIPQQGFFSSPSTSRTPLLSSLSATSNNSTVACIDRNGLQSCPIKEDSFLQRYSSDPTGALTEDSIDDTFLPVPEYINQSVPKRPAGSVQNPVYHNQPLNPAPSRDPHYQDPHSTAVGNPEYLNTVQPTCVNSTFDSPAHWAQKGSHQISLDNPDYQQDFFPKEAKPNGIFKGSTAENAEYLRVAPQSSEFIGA

Row | Structure (SMILES) | composite z-score [1] | composite z-score [2] | composite z-score [3] | z-score [4] | composite z-score [5] | composite z-score [6] | composite z-score [7] | composite z-score [8] | composite z-score [9] | composite z-score [10] | composite z-score [11] | z-score [12] | composite z-score [13] | composite z-score [14] | composite z-score [15] | composite z-score [16] | composite z-score [17] | composite z-score [18] | composite z-score [19] | composite z-score [20]
1 | CCOC(=O)[C@H](CC(C)C)NC(=O)CCC1CC(OC(=O)NCc2ccc3c(c2)OCO3)CC2(CCCC(COC(=O)NCCOc3ccccc3)O2)O1 (stereo not given in full) | 0.543 | 0.0931 | -0.537 | -0.149 (inactive) | 0.866 | 0.994 | 0.224 | 1.22 | 0.826 | 0.267 | 1.35 | -1.07 | 0.715 | -0.0232 | -0.466 | 0.0232 | -0.0289 | -0.404 | 0.303 | 0.905
2 | CC(=O)OC[C@H]1O[C@H](CCON=C(C)C)C=C[C@@H]1OC(C)=O | 0.475 | -0.22 | 0.116 | 0.384 (inactive) | -0.0068 | -0.329 | 0.187 | 0.296 | 0.41 | 1.12 | -0.306 | -0.684 | 0.304 | -0.42 | -0.268 | -0.152 | -0.0769 | -0.324 | 0.3 | 0.501
3 | O=C1C=C[C@@H](O)[C@@H]2[C@@H]3C(=O)N(C4CCCCC4)C(=O)[C@@H]3CC[C@@H]12 | 0.252 | -0.0259 | -0.369 | 2.14 (inactive) | 1.07 | 0.708 | 0.378 | 0.797 | 0.844 | 0.234 | 0.502 | -4.18 | 0.71 | -0.0865 | -0.713 | -0.0459 | -0.0793 | -0.158 | 0.191 | 0.518
4 | CC(C)C(=O)N[C@H]1CCCN1C(=O)C=Cc1ccccc1 | 0.0571 | -0.0477 | -0.43 | 0.539 (inactive) | 1.07 | 0.823 | 0.43 | 0.722 | 0.634 | 0.0551 | 0.531 | -0.206 | 0.681 | -0.266 | -0.306 | 0.0495 | 0.3 | 0.254 | 0.289 | 0.0359
5 | O=C(NN=C1C[C@@H](O)[C@@H](O)[C@@H]2[C@@H]3C(=O)N(Cc4ccccc4)C(=O)[C@@H]3CC[C@H]12)OCc1ccccc1 | -0.944 | -0.427 | -0.47 | -0.865 (inactive) | 0.773 | 0.256 | 0.39 | 0.315 | 0.698 | -0.0371 | -0.401 | 0.0011 | 0.524 | -0.293 | -0.406 | -0.124 | -0.2 | 0.0313 | 0.305 | -0.016
6 | C=CC[C@@H]1C=C[C@H](Oc2ccc(C)cc2)[C@@H](COC(=O)NCc2cccc3ccccc23)O1 | 0.45 | -0.129 | 0.0944 | -0.566 (inactive) | 0.575 | -0.224 | -0.156 | 0.201 | 0.142 | 1.03 | 0.286 | -2.78 | 0.129 | -0.716 | -0.547 | -0.0271 | -0.0793 | -0.0496 | 0.0431 | -0.212
7 | COC(=O)[C@H](C)NC(=O)CCC1CC(OC(=O)NCCc2ccc(F)cc2)CC2(CCCC(COC(=O)NCc3ccccc3)O2)O1 (stereo not given in full) | 0.768 | -0.128 | -0.37 | -0.114 (inactive) | 0.834 | 1.28 | 0.462 | 1.29 | 0.477 | 0.0384 | 1.32 | -1.18 | 0.816 | 0.516 | -0.796 | -0.141 | -0.221 | -0.384 | 0.708 | 0.574
8 | CC(C)=CCCC(C)=CCON=C1C[C@@H](O)[C@@H](O)[C@@H]2[C@@H]3C(=O)N(Cc4ccc5c(c4)OCO5)C(=O)[C@@H]3CC[C@@H]12 | 0.769 | -0.268 | -0.451 | 0.0709 (inactive) | 1.01 | 0.579 | 0.696 | 1.03 | 0.915 | 1.3 | 0.909 | 0.298 | 0.368 | 0.359 | -0.0661 | 0.0388 | -0.0396 | 0.824 | 0.999 | 0.59
9 | OC[C@H]1O[C@H](C#Cc2ccccc2)C=C[C@@H]1O | 0.721 | -0.301 | -0.385 | 0.072 (inactive) | 0.194 | 0.356 | 0.506 | 0.546 | 0.546 | 0.408 | 0.0191 | -0.125 | 0.484 | -0.12 | -0.644 | 0.0251 | 0.0141 | -0.0125 | -0.0177 | 0.42
10 | CCOC(=O)[C@H](Cc1ccccc1)NC(=O)CCC1CC(OC(=O)NCc2ccc3c(c2)OCO3)CC2(CCCC(COC(=O)NCCOc3ccccc3)O2)O1 (stereo not given in full) | 0.653 | -0.388 | -0.704 | -1.13 (inactive) | 0.881 | 1.1 | 0.628 | 1.31 | 1.16 | -0.0859 | 1.24 | -0.682 | 0.753 | 0.505 | -0.166 | -0.15 | -0.223 | -0.0047 | 0.301 | 0.495
11 | COC(=O)[C@H](C)NC(=O)CCC1CC(OC(=O)NCCc2ccc(F)cc2)CC2(CCCC(COC(=O)NCCc3ccccc3OC)O2)O1 (stereo not given in full) | 0.557 | -0.0554 | -0.494 | -0.221 (inactive) | 1.11 | 1.05 | 0.484 | 1.16 | 1.26 | 0.176 | 1.35 | -0.466 | 0.638 | 0.48 | -0.211 | -0.0403 | 0.0141 | 0.177 | 0.195 | 0.434
